# Measured values as given in the supplement of paper PMC12636033.
# ± gives the standard deviation of the averaged measurements. Whole data set: some 33,000 sequences, median “E-score (rank enrichment, -0.5 to 0.5)” near -0.0075, cut for the highest 2% near 0.23. This is one part of a sample in which the highest values are shown more often than they occur.
# System: WT Max(13-93) synthetic (M65Nle)
# Test: PBM 8-mer E-score (E-score (rank enrichment, -0.5 to 0.5)); higher = stronger preferential binding
# Description: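 Protein binding microarray (universal PBM chip covering all 10-mers in fixed probe flanks) with chemically synthesized human Max(13-93) bHLH-LZ analogs (not full-length Max) bearing noncanonical residues (hArg, Tha, Aib, Nle at 65) and aromatic Cys staples. Read-out per 8-mer (and its reverse complement): E-score (rank-based enrichment, -0.5 to 0.5) and Z-score of median probe intensity.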
row,Sequence,PBM 8-mer E-score
1,AAAGTATA,0.282 ± 0.045
2,AACCCCCT,-0.12 ± 0.022
3,ACAAAACG,0.152 ± 0.068
4,CATGTTGG,0.156 ± 0.063
5,ACATGAAC,0.0506 ± 0.02
6,TAATATAA,0.183 ± 0.014
7,ATCATGAG,0.058 ± 0.031
8,CTGAAGGA,-0.0478 ± 0.038
9,TAAAATGA,0.153 ± 0.019
10,ATATACCA,0.153 ± 0.019
11,GTGTGTTA,0.242 ± 0.099
12,GAAAGTAA,0.267 ± 0.032
13,CATACACG,0.238 ± 0.086
14,AAACCCAG,-0.00534 ± 0.0017
15,CCGGCCAC,-0.164 ± 0.0042
16,AACCTAGT,-0.18 ± 0.029
17,ACGTGGGA,0.302 ± 0.039
18,ACGTGCCT,0.252 ± 0.0048
19,ACCGGAGT,-0.185 ± 0.077
20,AAGTGTGG,0.0251 ± 0.043
21,ACGTGAAC,0.0244 ± 0.025
22,AAGTTAAT,0.234 ± 0.036

row,Sequence,PBM 8-mer E-score
1,AGTCAGTA,0.0494 ± 0.052
2,GCACGTTA,0.194 ± 0.078
3,GCGTGGGA,0.238 ± 0.035
4,GTATGTAA,0.288 ± 0.0084
5,AAAATTTG,0.027 ± 0.066
6,GAACAAGA,0.137 ± 0.095
7,CCTCCCAA,0.0602 ± 0.2
8,ATCTTTCG,0.0243 ± 0.034
9,CCGTGGCA,-0.0466 ± 0.052
10,CGCGGACA,-0.102 ± 0.039
11,CGCCCGTC,-0.106 ± 0.034
12,TAACAAAA,0.166 ± 0.0052
13,ACATGATA,0.269 ± 0.038
14,GGGGACAC,-0.27 ± 0.018
15,AGCGATGA,-0.182 ± 0.065
16,GTTAACAA,0.138 ± 0.024
17,AGGTGATA,-0.0245 ± 0.055
18,CAAAATAC,0.189 ± 0.047
19,CCAACCGG,-0.267 ± 0.0078
20,AAACATAG,0.21 ± 0.031
21,GACATGCA,0.144 ± 0.07
22,ATTCTAAG,0.0595 ± 0.006

row,Sequence,PBM 8-mer E-score
1,AATGCATT,0.345 ± 0.024
2,CCACGAGG,0.365 ± 0.052
3,CAGGGTCA,-0.0768 ± 0.019
4,CCCACGCA,-0.00155 ± 0.1
5,AAACATAC,0.233 ± 0.027
6,ATAGGCGG,0.057 ± 0.12
7,AAGGCAAG,0.149 ± 0.045
8,AGCCTAGG,-0.0541 ± 0.089
9,CATCAAAA,0.0623 ± 0.033
10,ACATGATC,0.241 ± 0.024
11,ATAACACA,0.181 ± 0.095
12,ACTCTTAC,0.0838 ± 0.051
13,GTTAAGTA,0.0433 ± 0.015
14,AGGGGAAT,0.0772 ± 0.04
15,AGTTTCCC,-0.0461 ± 0.026
16,CCATATGC,0.112 ± 0.14
17,GATGACAC,0.0335 ± 0.0041
18,TATCTGCA,0.0121 ± 0.066
19,GTTGTTTA,0.212 ± 0.071
20,ATATATGC,0.0949 ± 0.049
21,ACGCGTAA,0.105 ± 0.048
22,AATTACAT,0.135 ± 0.0071

row,Sequence,PBM 8-mer E-score
1,CATTATCA,0.242 ± 0.09
2,CCACGAGC,-0.0509 ± 0.015
3,GATTAGAA,0.131 ± 0.017
4,ATATGACA,0.263 ± 0.014
5,ATGCACAC,0.239 ± 0.079
6,CGTATCCC,-0.27 ± 0.076
7,CTGCCAAC,-0.111 ± 0.013
8,CGTATACA,0.105 ± 0.07
9,CGTGTATC,0.149 ± 0.028
10,ACCGTTGA,-0.15 ± 0.014
11,GCCGAAAA,0.0297 ± 0.015
12,CTTACTCA,0.0397 ± 0.06
13,TACATGTA,0.308 ± 0.042
14,ATTAAACA,0.095 ± 0.031
15,CATAACAC,0.236 ± 0.016
16,GGGGACAA,-0.00341 ± 0.1
17,TCGGTAAA,0.0761 ± 0.071
18,GTATGACA,0.245 ± 0.062
19,AACAGGTC,-0.0763 ± 0.049
20,AAGAACGA,0.129 ± 0.018
21,AAATCCAG,-0.00945 ± 0.12
22,AATTGGCA,0.139 ± 0.04
